Reference: ChEMBL document CHEMBL3988442, “University of Dundee, Small-Polar-MMV Screening Library” (2021)
For some of these results: Entries with a potency or affinity are not part of this list.

Columns and labels:
Set-up in all cases: scale not given: direction of the effect not stated beside the values
[1] = biological target: Protein translocase subunit SecA (Escherichia coli (strain K12)) (UniProt P10408); assay: Assay to Identify E. coli SecA ATPase Inhibitors; assay type: functional; conditions: 30 µM
[2] = biological target: T1, Ubiquitin-activating enzyme e1, putative (Leishmania donovani (strain BPK282A1)) (UniProt E9BSI1); assay: Leishmania donovani Ubiquitin Activating Enzyme (LdE1); assay type: functional; conditions: 30 µM
T1 sequence (whole entry): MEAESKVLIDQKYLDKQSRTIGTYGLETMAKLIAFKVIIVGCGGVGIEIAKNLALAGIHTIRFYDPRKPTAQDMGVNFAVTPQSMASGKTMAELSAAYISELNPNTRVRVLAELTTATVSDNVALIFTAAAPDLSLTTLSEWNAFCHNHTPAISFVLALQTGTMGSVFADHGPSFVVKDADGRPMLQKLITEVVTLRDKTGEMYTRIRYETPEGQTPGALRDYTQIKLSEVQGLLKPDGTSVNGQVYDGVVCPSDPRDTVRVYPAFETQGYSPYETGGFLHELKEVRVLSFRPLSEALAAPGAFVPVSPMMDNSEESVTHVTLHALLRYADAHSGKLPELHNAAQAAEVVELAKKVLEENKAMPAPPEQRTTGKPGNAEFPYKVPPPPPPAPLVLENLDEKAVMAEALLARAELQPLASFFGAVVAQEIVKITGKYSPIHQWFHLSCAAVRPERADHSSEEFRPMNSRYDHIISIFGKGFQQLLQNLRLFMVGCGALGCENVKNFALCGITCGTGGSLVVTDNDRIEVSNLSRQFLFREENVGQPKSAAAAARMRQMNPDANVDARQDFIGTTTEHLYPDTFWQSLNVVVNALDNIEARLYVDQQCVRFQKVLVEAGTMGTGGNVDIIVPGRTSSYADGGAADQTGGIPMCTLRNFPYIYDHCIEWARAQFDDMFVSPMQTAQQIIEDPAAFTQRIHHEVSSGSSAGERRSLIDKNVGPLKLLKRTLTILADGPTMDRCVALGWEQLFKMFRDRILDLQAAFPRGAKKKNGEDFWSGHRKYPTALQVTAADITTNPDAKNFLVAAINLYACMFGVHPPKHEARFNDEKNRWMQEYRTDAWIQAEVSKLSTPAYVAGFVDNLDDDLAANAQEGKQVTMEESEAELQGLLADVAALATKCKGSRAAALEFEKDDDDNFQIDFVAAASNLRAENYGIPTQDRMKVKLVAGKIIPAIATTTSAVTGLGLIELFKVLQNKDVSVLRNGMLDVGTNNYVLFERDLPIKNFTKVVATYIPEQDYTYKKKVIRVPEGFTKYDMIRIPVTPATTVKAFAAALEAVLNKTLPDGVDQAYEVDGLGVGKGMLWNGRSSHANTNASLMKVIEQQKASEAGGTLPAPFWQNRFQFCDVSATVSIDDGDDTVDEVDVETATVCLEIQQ

[3] = biological target: AMP-activated protein kinase, AMPK (Homo sapiens) (UniProt P54646+O43741+P54619+Q9UGJ0+Q9Y478+Q13131+Q9UGI9); assay: AMP-dependent Kinase enzyme assay. An in vitro enzyme assay that detects ADP turnover that is directly proportional to AMPK activity. This uses naive AMPK that is activated during the assay with MK-8722; assay type: functional; conditions: 30 µM
[4] = biological target: Sialic acid-binding Ig-like lectin 9 (Homo sapiens) (UniProt Q9Y336); assay: Hs-Siglec9 ALPHAscreen SOP 20170721; conditions: 10 µM
Trypanosoma cruzi = assay: Trypanosoma cruzi phosphomannomutase and mannose-1-phosphate guanylyltransferase assay; assay type: functional; conditions: 10 µM
[5] = biological target: T2, Arginase-2, mitochondrial (Homo sapiens) (UniProt P78540); assay: in vitro enzyme assay to detect the production of urea directly proportional to the activity of Arginase II; assay type: functional; conditions: 33.3 µM; note: in the data most compounds retested in dose-response had high values
T2 sequence (whole entry): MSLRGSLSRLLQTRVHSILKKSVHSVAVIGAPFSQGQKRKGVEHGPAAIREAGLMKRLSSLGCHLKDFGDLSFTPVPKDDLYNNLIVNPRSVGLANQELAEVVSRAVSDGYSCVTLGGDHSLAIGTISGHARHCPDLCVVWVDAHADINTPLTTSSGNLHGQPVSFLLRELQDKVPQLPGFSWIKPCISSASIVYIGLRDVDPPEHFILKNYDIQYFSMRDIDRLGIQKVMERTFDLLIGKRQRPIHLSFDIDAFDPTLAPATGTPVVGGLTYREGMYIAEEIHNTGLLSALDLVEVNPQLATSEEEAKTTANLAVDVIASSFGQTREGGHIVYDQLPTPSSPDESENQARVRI

[6] = biological target: T3, Proteasome subunit beta (Trypanosoma cruzi) (UniProt O96673); assay: Trypanosoma cruzi proteasome chymotrypsin-like activity (TcProtChymo) assay.; note: in the data most compounds retested in dose-response had high values; assay type: functional; conditions: 9.37 µM
T3 sequence (whole entry): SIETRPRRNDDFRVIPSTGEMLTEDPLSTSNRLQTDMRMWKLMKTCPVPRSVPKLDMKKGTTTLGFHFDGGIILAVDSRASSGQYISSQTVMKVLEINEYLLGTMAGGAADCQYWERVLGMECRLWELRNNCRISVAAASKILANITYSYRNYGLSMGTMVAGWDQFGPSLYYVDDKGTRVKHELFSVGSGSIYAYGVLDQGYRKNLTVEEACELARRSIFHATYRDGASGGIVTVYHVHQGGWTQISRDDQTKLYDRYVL

Homo sapiens = species on record: Homo sapiens; assay: To identify inhibition of the IFN signalling (Jak-Stat) pathway via expression of an eGFP reporter gene under the control of an IFN-stimulated response element (ISRE) containing MxA promoter.; assay type: functional; conditions: 30 µM
[7] = biological target: T4, Tyrosyl-tRNA synthetase, putative (Trypanosoma cruzi (strain CL Brener)) (UniProt Q4DSP6); assay: Trypanosoma cruzi tyrosyl tRNA synthetase (TcYRS) _High Tyrosine SOP; assay type: functional; conditions: 30 µM; note: in the data most compounds retested in dose-response had high values
T4 sequence (whole entry): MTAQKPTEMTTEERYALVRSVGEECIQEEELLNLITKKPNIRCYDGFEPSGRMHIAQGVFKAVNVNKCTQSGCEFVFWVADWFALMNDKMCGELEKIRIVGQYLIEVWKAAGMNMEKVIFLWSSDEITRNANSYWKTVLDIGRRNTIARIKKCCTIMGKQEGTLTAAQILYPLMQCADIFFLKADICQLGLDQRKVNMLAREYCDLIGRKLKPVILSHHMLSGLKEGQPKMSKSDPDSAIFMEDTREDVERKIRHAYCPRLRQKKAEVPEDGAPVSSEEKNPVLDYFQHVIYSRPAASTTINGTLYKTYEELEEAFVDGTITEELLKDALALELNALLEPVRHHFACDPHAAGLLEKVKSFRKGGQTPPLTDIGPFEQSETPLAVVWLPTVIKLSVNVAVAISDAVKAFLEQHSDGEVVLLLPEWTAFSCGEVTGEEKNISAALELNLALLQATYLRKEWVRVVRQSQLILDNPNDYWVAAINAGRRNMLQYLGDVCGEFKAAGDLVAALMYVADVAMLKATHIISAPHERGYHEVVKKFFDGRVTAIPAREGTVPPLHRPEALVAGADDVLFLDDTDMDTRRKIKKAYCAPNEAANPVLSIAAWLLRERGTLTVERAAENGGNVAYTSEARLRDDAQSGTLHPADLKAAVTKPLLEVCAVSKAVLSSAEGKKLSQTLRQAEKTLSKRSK

[8] = biological target: T4, Tyrosyl-tRNA synthetase, putative (Trypanosoma cruzi (strain CL Brener)); assay: Trypanosoma cruzi tyrosyl tRNA synthetase (TcYRS) SOP; assay type: functional; conditions: 30 µM
[9] = biological target: Chromo domain-containing protein 1 (Saccharomyces cerevisiae (strain ATCC 204508 / S288c) (Baker's yeast)) (UniProt P32657); assay: ScCHD-1 Enzyme Inhibition Assay; assay type: functional; conditions: 30 µM; note: in the data most compounds retested in dose-response had high values
Chromo domain-containing protein 1 (Saccharomyces cerevisiae (strain ATCC 204508 / S288c) (Baker's yeast)), sequence (P32657 whole entry, the tested form may be a part): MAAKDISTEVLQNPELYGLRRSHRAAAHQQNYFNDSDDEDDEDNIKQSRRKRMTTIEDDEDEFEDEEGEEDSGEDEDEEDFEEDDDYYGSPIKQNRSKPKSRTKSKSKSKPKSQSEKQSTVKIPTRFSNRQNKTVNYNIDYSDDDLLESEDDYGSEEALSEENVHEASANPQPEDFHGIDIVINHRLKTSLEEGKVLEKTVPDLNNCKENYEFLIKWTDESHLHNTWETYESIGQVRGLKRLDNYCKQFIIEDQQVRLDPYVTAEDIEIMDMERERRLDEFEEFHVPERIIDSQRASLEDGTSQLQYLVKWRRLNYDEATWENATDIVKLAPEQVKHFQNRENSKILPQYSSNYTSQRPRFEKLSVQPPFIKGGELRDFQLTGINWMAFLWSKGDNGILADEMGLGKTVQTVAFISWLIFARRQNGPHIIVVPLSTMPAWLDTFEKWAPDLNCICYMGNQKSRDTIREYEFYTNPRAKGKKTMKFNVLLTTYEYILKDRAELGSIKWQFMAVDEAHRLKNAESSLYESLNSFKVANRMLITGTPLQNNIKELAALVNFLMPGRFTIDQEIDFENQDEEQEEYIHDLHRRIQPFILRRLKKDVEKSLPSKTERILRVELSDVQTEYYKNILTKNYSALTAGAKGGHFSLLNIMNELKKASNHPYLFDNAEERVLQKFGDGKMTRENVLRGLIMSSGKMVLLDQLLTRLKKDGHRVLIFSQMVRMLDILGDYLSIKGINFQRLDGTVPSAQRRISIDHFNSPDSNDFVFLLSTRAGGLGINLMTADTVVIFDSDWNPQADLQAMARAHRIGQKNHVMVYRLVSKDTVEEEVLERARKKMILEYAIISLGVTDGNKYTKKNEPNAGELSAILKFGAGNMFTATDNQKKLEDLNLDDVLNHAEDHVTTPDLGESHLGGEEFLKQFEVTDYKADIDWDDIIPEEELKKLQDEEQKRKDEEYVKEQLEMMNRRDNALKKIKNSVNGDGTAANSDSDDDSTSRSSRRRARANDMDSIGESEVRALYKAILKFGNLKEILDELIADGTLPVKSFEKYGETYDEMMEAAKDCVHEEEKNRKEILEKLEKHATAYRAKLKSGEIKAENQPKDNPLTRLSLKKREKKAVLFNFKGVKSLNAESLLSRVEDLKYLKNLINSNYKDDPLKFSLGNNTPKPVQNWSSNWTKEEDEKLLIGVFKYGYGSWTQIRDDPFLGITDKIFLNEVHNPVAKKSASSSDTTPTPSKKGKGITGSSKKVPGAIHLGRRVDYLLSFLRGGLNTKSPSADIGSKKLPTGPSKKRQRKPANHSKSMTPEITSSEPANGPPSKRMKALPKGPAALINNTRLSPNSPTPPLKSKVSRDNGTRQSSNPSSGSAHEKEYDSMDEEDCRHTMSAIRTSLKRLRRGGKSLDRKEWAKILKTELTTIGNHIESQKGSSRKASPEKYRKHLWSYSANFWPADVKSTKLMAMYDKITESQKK

Sialic acid-binding Ig-like lectin 9 (Homo sapiens), sequence (Q9Y336 whole entry): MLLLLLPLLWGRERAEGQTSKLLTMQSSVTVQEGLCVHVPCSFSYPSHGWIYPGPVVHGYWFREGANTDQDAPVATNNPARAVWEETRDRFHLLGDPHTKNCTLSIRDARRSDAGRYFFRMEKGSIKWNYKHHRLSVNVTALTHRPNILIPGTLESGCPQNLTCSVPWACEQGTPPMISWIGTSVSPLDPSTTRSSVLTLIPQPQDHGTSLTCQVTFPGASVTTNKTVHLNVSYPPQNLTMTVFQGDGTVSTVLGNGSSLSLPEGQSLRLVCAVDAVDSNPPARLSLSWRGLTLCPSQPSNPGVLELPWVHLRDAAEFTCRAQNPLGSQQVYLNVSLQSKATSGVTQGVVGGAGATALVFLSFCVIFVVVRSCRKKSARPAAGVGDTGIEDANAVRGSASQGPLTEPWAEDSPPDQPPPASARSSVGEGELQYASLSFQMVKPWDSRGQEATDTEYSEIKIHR
Protein translocase subunit SecA (Escherichia coli (strain K12)), sequence (P10408 whole entry): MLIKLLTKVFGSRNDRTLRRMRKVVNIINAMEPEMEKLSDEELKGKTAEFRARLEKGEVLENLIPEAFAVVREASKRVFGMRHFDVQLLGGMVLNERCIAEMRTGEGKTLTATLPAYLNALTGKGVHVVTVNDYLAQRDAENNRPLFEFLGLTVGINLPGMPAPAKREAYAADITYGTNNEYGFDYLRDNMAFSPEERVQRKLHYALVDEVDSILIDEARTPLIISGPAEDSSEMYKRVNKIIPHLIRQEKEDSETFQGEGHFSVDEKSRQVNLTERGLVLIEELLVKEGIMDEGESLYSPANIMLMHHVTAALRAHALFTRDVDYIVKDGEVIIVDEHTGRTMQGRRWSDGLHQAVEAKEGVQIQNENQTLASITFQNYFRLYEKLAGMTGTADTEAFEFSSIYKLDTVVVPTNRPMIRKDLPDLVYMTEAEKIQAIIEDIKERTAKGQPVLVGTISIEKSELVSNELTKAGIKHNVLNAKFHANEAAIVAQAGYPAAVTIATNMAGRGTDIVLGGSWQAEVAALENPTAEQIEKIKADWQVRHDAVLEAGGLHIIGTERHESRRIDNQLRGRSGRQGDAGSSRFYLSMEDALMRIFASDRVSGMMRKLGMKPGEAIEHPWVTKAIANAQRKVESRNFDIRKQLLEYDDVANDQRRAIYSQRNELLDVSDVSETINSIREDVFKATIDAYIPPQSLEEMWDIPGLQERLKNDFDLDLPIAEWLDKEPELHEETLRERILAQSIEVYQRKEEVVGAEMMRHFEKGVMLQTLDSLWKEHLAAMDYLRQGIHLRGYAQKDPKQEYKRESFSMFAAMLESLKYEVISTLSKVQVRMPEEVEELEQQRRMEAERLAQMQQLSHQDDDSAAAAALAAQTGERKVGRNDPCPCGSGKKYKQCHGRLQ

| SMILES | Percent Effect [1] | Percent Effect [2] | Percent Effect [3] | Percent Effect [4] | Percent Effect (Trypanosoma cruzi) | Percent Effect [5] | Percent Effect [6] | Percent Effect (Homo sapiens) | Percent Effect [7] | Percent Effect [8] | Percent Effect [9] |
| --- | --- | --- | --- | --- | --- | --- | --- | --- | --- | --- | --- |
| O=C(CCCc1nc2ccccc2[nH]1)N1CCCC(n2cccn2)C1 (stereo not given) | -4.65% | 10.5% | -3.13% | 5.64% | 8.27% | -5.36% | 7.18% | -2.05% | 5.39% | 17.1% | -12% |
| Cn1cccc1C(=O)N1CCc2ncnc(N3CCCC3)c2CC1 | -4.32% | 5.33% | 8.28% | 2.39% | 4.13% | -4.43% | -0.264% | 8.45% | 5.32% | 11.5% | -2.07% |
| CCc1ncncc1C(=O)N1CCN(Cc2ccco2)CC1 | -3.87% | 0% | 2.99% | -2.08% | -4.2% | 3.24% | 0.592% | 4.36% | -3.45% | -11.1% | 2.25% |
| O=C(CCc1nc2cccnc2[nH]1)Nc1cccnc1 | -3.23% | 22.7% | -1.32% | 1.96% | 3.14% | -2.29% | 14.1% | -1.85% | 2.12% | 20.5% | -7.05% |
| O[C@H]1[C@H](n2cc(-c3ccccc3)nn2)c2ccccc2C12CCNCC2 | -1.97% | 6.94% | -7.62% | 0.48% | 1.65% | -1.77% | 10.2% | 12.5% | 5.26% | 15.4% | -2.48% |
| CCc1ccc(CNC(=O)N2CCN(Cc3cc(C)no3)CC2)s1 | -3.56% | 15.8% | 7.06% | -6.42% | -9.24% | -1.08% | 17.2% | 13.6% | 2.46% | 6.17% | -7.04% |
| O=C1OC2(CCNCC2)CN1CC(=O)N1CCCC1c1ccco1 (stereo not given) | -3.11% | 5.41% | 1.69% | 4.82% | 0.386% | 2.86% | 19.8% | -0.46% | 5.82% | 19.5% | -4.16% |
| CS(=O)(=O)NC[C@@H]1OC[C@H]2CN(C(=O)c3ccc[nH]3)CC[C@H]21 | -1.96% | -187% | 4.44% | 3.67% | -18.5% | -44.3% | 10.6% | -0.978% | -265% | -628% | -2.84% |
| O=C(N1CCOCC1)[C@@]12CCO[C@@H]1CCN(CC1CCCCC1)C2 | -4.88% | -1.33% | 2.35% | -2.81% | -5.3% | -10% | 7.58% | 12.3% | -3.17% | -10.3% | -2.92% |
| O=C1COC2(CCN(CC3CC3)CC2)CN1c1ccccc1 | -0.394% | 2.74% | -5.09% | 8.07% | 4.17% | -2% | 18.6% | -21.4% | 9.38% | 8.64% | -1.91% |
| COCC(=O)N1CCCn2c(CN3CCCCC3)nnc2C1 | -0.412% | 11% | 1.87% | 4.92% | -5.95% | -2.4% | 22.7% | 24% | 7.29% | 11.1% | -5.31% |
| COc1ccc(CNC(=O)NC2CCN(CC(F)F)CC2)cc1C | -6.96% | 5.41% | -0.551% | 14.3% | 3.23% | 3.72% | 2.15% | -4.85% | 4.3% | 13.6% | -4.89% |
| CCc1nc(C2CCCN2CC(=O)Nc2nncs2)no1 (stereo not given) | -3.67% | 5.2% | -3.54% | 12.8% | 3.37% | -3.2% | 2.53% | 12.1% | 10.7% | 21.9% | -9.06% |
| Cc1ccsc1CN(CCN(C)C)Cc1ccccn1 | -5.5% | 4.17% | -16.2% | 21.2% | 5.15% | 18.5% | 11.1% | -4.45% | 7.37% | 15.4% | -9.23% |
| O=C(CCNC(=O)c1ccccc1)Nc1ccncc1 | 1.26% | 10.5% | 6.49% | -0.508% | -4.58% | -8.28% | 13.5% | 3.87% | 2.13% | 10.4% | -2.65% |
| COCCN(Cc1ccoc1)C(=O)c1cccnc1SC | -1.15% | 5.2% | 9.17% | 2.43% | -4.24% | 7.1% | 1.04% | 1.32% | 3.17% | 6.41% | -5.39% |
| O=C(CN1CCC(N2CCNC2=O)CC1)NCC(F)(F)F | -3.52% | 17.7% | -4.25% | 3.47% | -2.36% | 4.56% | 5% | 9.87% | 5.42% | 13.9% | -4.76% |
| Cc1nc2n(n1)CC(Nc1cc(C(F)(F)F)nc3ncnn13)CC2 (stereo not given) | -4.34% | 5.48% | 10.2% | -0.512% | 5.49% | -0.909% | 11.4% | -14.4% | 2.15% | 17.5% | -3.28% |
| Cc1occc1C(=O)N1CCC2(CCN(Cc3nccs3)C2)CC1 | -3.24% | 2.6% | 0.489% | 3.8% | 3.83% | -8.28% | -1.66% | -23.6% | 0% | -3.7% | 6.12% |
| CC(O)CN1CCN(C(=O)c2cccn2Cc2ccncc2)CC1 (stereo not given) | -5.17% | 10.1% | 0.216% | 10.1% | 2.74% | 2.66% | -2.38% | 3.13% | 0.493% | 13.9% | -8.49% |
